Results from ChEMBL document CHEMBL5308504, “Tm Shift (DSF) assay results for EUbOPEN Chemogenomics Library” (2023).
Values joined by “and” are separate entries in the source; they are usually repeats but may differ in a detail not shown here. Equal entries are not always repeated. Numbered stars: 1 amine (or outer) side, 2 acyl side, 3 side chain; on linkers, the order of the positions; unused ones are H or OH. Bridge positions count the residues as written; N and C are the ends. Square brackets hold non-standard residues; d marks the D form. Peptide text beside a SMILES is read from it. I, II: the chains in the order shown. Hexamethylenediamine = C(CCCN[*:2])CCN[*:1]; Dip = N[C@H](C(=O)O)C(c1ccccc1)c1ccccc1; Chg = N[C@H](C(=O)O)C1CCCCC1; NMeA = CN[C@@H](C)C(=O)O

Tests used:
Conditions in all cases: Compound concentration 20.0 uM, Protein concentration 2.0 uM, Result type QC Liability
[1] = target: Tyrosine-protein kinase ABL1 (Homo sapiens) (UniProt P00519)
Tyrosine-protein kinase ABL1 (Homo sapiens), sequence (P00519 whole entry): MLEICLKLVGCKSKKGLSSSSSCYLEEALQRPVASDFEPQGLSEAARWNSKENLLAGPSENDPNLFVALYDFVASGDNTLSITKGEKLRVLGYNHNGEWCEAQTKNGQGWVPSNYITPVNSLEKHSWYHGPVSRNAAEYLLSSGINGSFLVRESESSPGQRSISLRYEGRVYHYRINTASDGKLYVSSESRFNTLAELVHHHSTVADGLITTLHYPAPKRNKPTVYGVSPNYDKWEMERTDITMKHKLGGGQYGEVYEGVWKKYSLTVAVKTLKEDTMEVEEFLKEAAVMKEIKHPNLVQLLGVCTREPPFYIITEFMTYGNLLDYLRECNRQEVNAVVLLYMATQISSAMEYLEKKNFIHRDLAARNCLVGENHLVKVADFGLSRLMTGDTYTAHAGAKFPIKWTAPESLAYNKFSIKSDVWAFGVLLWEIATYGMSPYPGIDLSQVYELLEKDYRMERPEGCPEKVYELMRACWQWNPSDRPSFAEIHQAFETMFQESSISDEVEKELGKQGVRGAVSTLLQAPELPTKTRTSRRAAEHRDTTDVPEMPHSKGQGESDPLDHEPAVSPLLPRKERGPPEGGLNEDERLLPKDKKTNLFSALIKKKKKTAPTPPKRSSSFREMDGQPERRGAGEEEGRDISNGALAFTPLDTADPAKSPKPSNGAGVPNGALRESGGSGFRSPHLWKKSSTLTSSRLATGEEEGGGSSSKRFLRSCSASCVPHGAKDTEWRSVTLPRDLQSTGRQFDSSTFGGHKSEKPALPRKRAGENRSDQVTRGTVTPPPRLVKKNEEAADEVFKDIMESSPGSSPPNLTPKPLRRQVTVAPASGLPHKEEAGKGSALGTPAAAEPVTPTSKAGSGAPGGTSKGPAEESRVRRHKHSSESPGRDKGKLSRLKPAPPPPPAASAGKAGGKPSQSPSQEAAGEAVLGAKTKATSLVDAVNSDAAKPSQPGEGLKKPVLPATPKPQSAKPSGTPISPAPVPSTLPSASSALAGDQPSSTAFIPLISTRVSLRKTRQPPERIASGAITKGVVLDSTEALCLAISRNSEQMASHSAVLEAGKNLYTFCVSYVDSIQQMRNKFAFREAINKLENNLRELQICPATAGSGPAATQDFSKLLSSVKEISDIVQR

[2] = target: Cyclin-dependent kinase 2 (Homo sapiens) (UniProt P24941)
[3] = target: Casein kinase I isoform delta (Homo sapiens) (UniProt P48730)
Casein kinase I isoform delta (Homo sapiens), sequence (P48730 whole entry, looked up, canonical isoform): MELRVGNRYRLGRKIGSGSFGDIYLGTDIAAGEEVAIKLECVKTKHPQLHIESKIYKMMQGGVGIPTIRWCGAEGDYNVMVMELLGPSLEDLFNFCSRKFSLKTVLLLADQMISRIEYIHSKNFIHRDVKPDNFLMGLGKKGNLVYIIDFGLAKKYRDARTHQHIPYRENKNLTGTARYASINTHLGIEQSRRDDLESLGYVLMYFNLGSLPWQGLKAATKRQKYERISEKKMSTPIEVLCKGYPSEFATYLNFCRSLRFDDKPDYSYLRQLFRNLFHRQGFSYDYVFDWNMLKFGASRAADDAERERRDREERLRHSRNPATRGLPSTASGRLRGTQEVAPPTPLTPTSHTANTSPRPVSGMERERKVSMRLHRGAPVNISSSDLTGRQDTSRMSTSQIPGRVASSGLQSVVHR

[4] = target: Glycogen synthase kinase-3 beta (Homo sapiens) (UniProt P49841)
Glycogen synthase kinase-3 beta (Homo sapiens), sequence (P49841 whole entry, looked up): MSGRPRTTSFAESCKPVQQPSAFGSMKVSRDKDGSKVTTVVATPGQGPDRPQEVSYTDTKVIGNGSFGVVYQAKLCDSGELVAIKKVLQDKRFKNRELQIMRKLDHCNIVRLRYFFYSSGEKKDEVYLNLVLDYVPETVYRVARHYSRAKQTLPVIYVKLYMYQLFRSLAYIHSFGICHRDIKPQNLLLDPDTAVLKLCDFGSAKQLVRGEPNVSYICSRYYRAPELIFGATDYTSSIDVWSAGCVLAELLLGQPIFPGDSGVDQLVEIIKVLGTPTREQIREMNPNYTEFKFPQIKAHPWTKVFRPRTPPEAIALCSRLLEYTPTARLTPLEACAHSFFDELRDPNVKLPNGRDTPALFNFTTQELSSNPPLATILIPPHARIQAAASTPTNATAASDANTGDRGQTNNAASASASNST

[5] = target: Mitogen-activated protein kinase 1 (Homo sapiens) (UniProt P28482)
Mitogen-activated protein kinase 1 (Homo sapiens), sequence (P28482 whole entry): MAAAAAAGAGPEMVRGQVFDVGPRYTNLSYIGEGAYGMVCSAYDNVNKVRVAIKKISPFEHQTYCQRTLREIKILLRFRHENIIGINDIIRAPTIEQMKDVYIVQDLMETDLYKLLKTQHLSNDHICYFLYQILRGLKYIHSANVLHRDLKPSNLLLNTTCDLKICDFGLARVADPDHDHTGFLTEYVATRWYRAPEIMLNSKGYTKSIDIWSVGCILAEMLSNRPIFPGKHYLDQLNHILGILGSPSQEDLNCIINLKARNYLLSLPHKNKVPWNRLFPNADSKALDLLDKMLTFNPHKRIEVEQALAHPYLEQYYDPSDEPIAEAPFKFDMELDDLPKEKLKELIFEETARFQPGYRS

[6] = target: T1, Aurora kinase A (Homo sapiens) (UniProt O14965)
T1 sequence (whole entry): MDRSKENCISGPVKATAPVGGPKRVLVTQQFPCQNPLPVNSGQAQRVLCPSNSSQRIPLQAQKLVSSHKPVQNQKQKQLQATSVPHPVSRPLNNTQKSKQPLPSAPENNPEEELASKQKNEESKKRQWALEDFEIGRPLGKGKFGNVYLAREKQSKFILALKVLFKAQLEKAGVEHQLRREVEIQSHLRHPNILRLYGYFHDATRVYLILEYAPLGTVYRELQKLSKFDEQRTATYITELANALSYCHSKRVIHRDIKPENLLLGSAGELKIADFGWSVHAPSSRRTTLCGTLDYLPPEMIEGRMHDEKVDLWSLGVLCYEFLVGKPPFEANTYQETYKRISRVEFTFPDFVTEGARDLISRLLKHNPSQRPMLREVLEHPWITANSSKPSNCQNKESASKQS

SMILES	ΔTm [1]	ΔTm [2]	ΔTm [3]	ΔTm [4]	ΔTm [5]	ΔTm [6]
CCCN1C(=O)c2ccc(Cl)cc2Nc2ncccc21	0.81 °C	0.95 °C	0.61 °C	0.22 °C	0.22 °C	1.35 °C
NC(=O)c1ccc(-c2nc(-c3ccc4c(c3)OCCO4)c(-c3ccccn3)[nH]2)cc1	1 °C	-0.38 °C	5.39 °C	-0.91 °C	0.36 °C	-1.32 °C
COc1cc(C(=O)NCCOCCOCCOCC(=O)N[C@H](C(=O)N2C[C@@H](O)C[C@H]2C(=O)NCc2ccc(-c3scnc3C)cc2)C(C)(C)C)ccc1Nc1ncc(C(F)(F)F)c(Oc2cccc3c2C(=O)CC3)n1	-2.56 °C	-4.04 °C	0.94 °C	0 °C	0.73 °C	0.94 °C
C[C@H](CCC(=O)O)[C@H]1CC[C@H]2[C@@H]3[C@H](O)C[C@@H]4C[C@H](O)CC[C@]4(C)[C@H]3C[C@H](O)[C@]12C	0.17 °C	0.08 °C	0.33 °C	-0.66 °C	0.4 °C	-1.53 °C
CC(C)Nc1ncnc2cc(OCc3cccc([S@@](C)(=N)=O)c3)c(Br)cc12	2.87 °C	0.49 °C	1.35 °C	-0.51 °C	-0.37 °C	4.25 °C
CN1CCN(C(=O)c2ccc(N(C)c3ncc(C(F)(F)F)c(N[C@@H]4CCC[C@@H]4C(N)=O)n3)cc2)CC1	-0.2 °C	0.48 °C	0.31 °C	0.51 °C	0.25 °C	-0.13 °C
O=C(O)CCCCCC[C@@H]1C(=O)NC(=O)N1CCC(O)C1CCCCC1 (some centres undefined)	0.19 °C	0.46 °C	-0.02 °C	0.34 °C	-0.39 °C	-0.24 °C
CCOC(=O)c1ccc(CN(Cc2ccc(-c3cccc(S(C)(=O)=O)c3)cc2)S(=O)(=O)c2c(C)cc(C)cc2C)o1	-2.07 °C	-2 °C	-1.52 °C	-0.28 °C	-3 °C	-3.1 °C
CC(C)(C[C@H]1CN(S(=O)(=O)c2cccc(C(F)(F)F)c2)c2cc(-c3cc(F)cc(OC(F)F)c3)ccc2O1)C(=O)O	-1.5 °C	-2.02 °C	-2.71 °C	-2.26 °C	-6.9 °C	-3.89 °C
CCS(=O)(=O)c1ccc(OC)c(Nc2ncc(-c3cccc(F)c3)o2)c1	2.1 °C	0.14 °C	-0.13 °C	-1.15 °C	0.11 °C	0.2 °C
CC(C)C[C@H](NC(=O)[C@@H](O)[C@H](N)Cc1ccccc1)C(=O)O	-0.05 °C	1.32 °C	0.13 °C	0.33 °C	0.15 °C	-0.07 °C
CCCCC(C)(O)C/C=C/[C@H]1[C@H](O)CC(=O)[C@@H]1CCCCCCC(=O)O (some centres undefined)	0.39 °C	0.57 °C	-0.02 °C	0.33 °C	-0.33 °C	-0.31 °C
Cc1c(N2CCCC2)nc2ccc(Br)cc2c1C(=O)NC[C@H](CCC(=O)O)c1ccccc1Cl	-0.28 °C and -0.08 °C	-0.21 °C and 0.71 °C	-0.02 °C and 0.51 °C	-0.57 °C and -1.1 °C	-0.65 °C and 0.37 °C	-0.24 °C and -0.2 °C
N[C@@H](CC(=O)O)Cn1nnc(-c2ccc(Oc3ncc(Cl)cc3F)cc2)n1	0.91 °C	0.66 °C	-0.24 °C	0.34 °C	0.49 °C	-0.25 °C
CN(C(=O)c1cnn2cccnc12)c1cc2c(cc1N1CCOCC1)C(=O)N(C[C@@H](F)C(C)(C)O)C2	0.37 °C	-0.41 °C	-0.06 °C	-0.42 °C	0.49 °C	-0.66 °C
Cn1cc(NC(=O)c2ccc3nc4n(c3c2)CCCNC4=O)nc1C(=O)NC1CCCC1	1.61 °C	0.41 °C	0.38 °C	-0.59 °C	0.46 °C	0.5 °C
Cc1cnc(Nc2ccc(C(=O)N3CCN(C)CC3)cc2)nc1N[C@@H]1CCC[C@@H]1C(N)=O	5.89 °C	6.47 °C	0.27 °C	3.07 °C	1.68 °C	14.7 °C
COc1cc2nc([C@@H]3CCCS(=O)(=O)C3)n(C)c2cc1NC(=O)c1cccc(C(C)(F)F)n1	0.81 °C	0.09 °C	0.86 °C	-1.39 °C	0.05 °C	1.82 °C
CCCCC[C@H](O)/C=C/[C@H]1[C@H](O)CC(=O)[C@@H]1CCCCCCC(=O)O	0.19 °C	0.43 °C	0.1 °C	-0.48 °C	0.29 °C	-0.09 °C
CN[C@@H](C)C(=O)N[C@H](C(=O)N1CCC[C@H]1C(=O)N[C@H](C(=O)NCCCCCCNC(=O)[C@@H](NC(=O)[C@@H]1CCCN1C(=O)[C@@H](NC(=O)[C@H](C)NC)C1CCCCC1)C(c1ccccc1)c1ccccc1)C(c1ccccc1)c1ccccc1)C1CCCCC1 (I: H-[NMeA][Chg]P[Dip] / II: H-[NMeA][Chg]P[Dip]; linker I:C-II:C via Hexamethylenediamine)	-0.65 °C	-1.8 °C	-0.57 °C	-0.94 °C	-1.01 °C	-1.85 °C
Cc1cc(NC(=O)c2cccc(NC(=O)/C=C/CN(C)C)c2)ccc1Nc1nccc(-c2cccnc2)n1	3.79 °C	1.64 °C	4.02 °C	6.68 °C	1.52 °C	5.38 °C
Cc1nsc(Nc2cnc(C(F)(F)F)cn2)c1C(=O)Nc1ccc(O[C@H]2CCCN(CC(F)(F)F)C2)nc1	0.72 °C	1.68 °C	0 °C	-3.09 °C	0 °C	2.24 °C
CC(C)(c1ccc(OCc2cccc(COc3ccc(C(=N)N)cc3)c2)cc1)c1ccc(O[C@@H]2O[C@H](C(=O)O)[C@@H](O)[C@H](O)[C@H]2O)cc1	-2.82 °C	-1.86 °C	-5.29 °C	-4.59 °C	-6.63 °C	-5.6 °C
Cc1ccccc1Oc1cc(-n2c(=O)cc(C(F)(F)F)[nH]c2=O)c2ccccc2c1Cl	-0.09 °C	0.61 °C	0.85 °C	-1.52 °C	-0.82 °C	-1.95 °C
CN(C)c1ccc(-c2cc3ncccc3c(OCCCCO)n2)cc1	5.68 °C	0.73 °C	1.32 °C	0.13 °C	0.3 °C	8.85 °C

SMILES	ΔTm [1]	ΔTm [2]	ΔTm [3]	ΔTm [4]	ΔTm [5]	ΔTm [6]
O=C(NCCS(=O)(=O)c1ccc(C(F)(F)F)cn1)c1ccc(Cl)cc1	0 °C	0.73 °C	0.23 °C	-1.08 °C	0.3 °C	-0.52 °C
O[C@]1(C(F)(F)F)CCCC[C@H]1Nc1ccc(F)cc1	0.25 °C	1.15 °C	0.07 °C	-0.77 °C	0.26 °C	0.42 °C
C=CC(=O)Nc1cccc(C(=O)Nc2ccc(Nc3cc(-c4c(-c5ccc(F)cc5)nc(SC)n4C)ccn3)cc2)c1	2.33 °C	-0.01 °C	3.17 °C	-0.32 °C	0.35 °C	1.08 °C
O=C(CCCCCCc1ccccc1)c1ncc(-c2ccccn2)o1	0.19 °C	0.75 °C	0.19 °C	-0.85 °C	-0.04 °C	-0.34 °C
COc1ccc2c(O[C@@H]3C[C@H]4C(=O)N[C@]5(C(=O)NS(=O)(=O)C6(C)CC6)CC5/C=C\CCCCC[C@H](NC(=O)c5ccn(C)n5)C(=O)N4C3)cc(OC(C)C)nc2c1C (some centres undefined)	-0.32 °C	-0.49 °C	-1.66 °C	-4.13 °C	-0.6 °C	-0.12 °C
COc1ccc(-c2c(-c3ccccc3)oc3ncnc(O[C@H](C)CCCCC(=O)O)c23)cc1	-0.07 °C	-2.59 °C	-0.84 °C	-2 °C	-3.65 °C	5.26 °C
CCN1CCN(Cc2ccc(C(=O)Nc3ccc(C)c(Oc4ccc5c(c4)CC(=O)N5)c3)cc2C(F)(F)F)CC1	12.9 °C	0.01 °C	0.95 °C	0.8 °C	0.26 °C	-1.25 °C
C[C@@H]1CN(CC(=O)N2CC(C)(C)c3nc(CO)c(Cc4ccc(F)cc4)cc32)[C@@H](CN2CCOC[C@H]2C)CN1	0.35 °C	0.82 °C	-0.16 °C	-0.02 °C	0.01 °C	-0.39 °C
CCCCc1oc2ccccc2c1C(=O)c1cc(I)c(OCCN(CC)CC)c(I)c1	0.12 °C	0.14 °C	0.32 °C	-0.84 °C	0.02 °C	-1.66 °C
CC(=O)Nc1nc(CN2CCC[C@H](Cc3cc(C)nc(C)c3)C2)cs1	0.19 °C	0 °C	0.1 °C	-0.34 °C	0.5 °C	0.28 °C
CCNc1ccc(-c2nn(-c3ccccc3C)c3c2C(C)Cc2nc(NC(=O)OC)sc2-3)cn1 (centres undefined)	0.34 °C	0.64 °C	0.19 °C	-0.97 °C	-0.13 °C	1.08 °C
CC1CN(CC(=O)N2CC(C)(C)c3nc(CO)c(Cc4ccc(F)cc4)cc32)C(CN2CCOCC2C)CN1 (centres undefined)	0.01 °C	0.68 °C	0.32 °C	-1.07 °C	0.17 °C	-1.32 °C
N=C(N)NCCC[C@H](NC(=O)CC1(CC(=O)N2CCN(C(c3ccccc3)c3ccccc3)CC2)CCCC1)C(=O)NCc1ccccc1	-0.53 °C	-1.78 °C	0.02 °C	-1.84 °C	-0.93 °C	-0.79 °C
C=CC[C@@H]1/C=C(\C)C[C@H](C)C[C@H](OC)[C@H]2O[C@@](O)(C(=O)C(=O)N3CCCC[C@H]3C(=O)O[C@H](/C(C)=C/[C@@H]3CC[C@@H](O)[C@H](OC)C3)[C@H](C)[C@@H](O)CC1=O)[C@H](C)C[C@@H]2OC	-0.14 °C	-0.14 °C	-0.31 °C	0.01 °C	-1.81 °C	-0.2 °C
CC(=O)O[C@H]1C(=O)[C@@]2(C)[C@H]([C@H](OC(=O)c3ccccc3)[C@]3(O)C[C@H](OC(=O)[C@H](O)[C@@H](NC(=O)c4ccccc4)c4ccccc4)C(C)=C1C3(C)C)[C@]1(OC(C)=O)CO[C@@H]1C[C@@H]2O	0.38 °C	0.99 °C	-0.22 °C	-0.02 °C	0.57 °C	-0.14 °C
Nc1nccc(-c2c(-c3ccc(F)cc3)ncn2C2CCN(Cc3ccon3)CC2)n1	0.7 °C	0.23 °C	10.1 °C	6.87 °C	0.36 °C	-0.88 °C
CCN(C)C(=O)c1ccc2c(c1)NC(=O)/C2=C(\NC1CCN(C)CC1)c1ccccc1	-0.14 °C	0.01 °C	0.23 °C	2.01 °C	0.03 °C	-0.37 °C
COc1ccc(CC[C@@H](OC(=O)[C@@H]2CCCCN2C(=O)[C@H](c2cc(OC)c(OC)c(OC)c2)C2CCCCC2)c2cccc(OCCN3CCOCC3)c2)cc1OC	-1.71 °C	-1.5 °C	-2.54 °C	-2.19 °C	-0.05 °C	-0.45 °C
Cn1cncc1-c1cn(-c2cccc(C(=O)Nc3cccc(C(F)(F)F)c3)c2)nn1	7.19 °C	0.01 °C	-7.39 °C	-0.16 °C	-8.38 °C	1.95 °C
CC(=O)c1ccc2c(c1)/C(=C(/NC1CCN(C)CC1)c1ccc3c(c1)OCO3)C(=O)N2	0.16 °C	4.87 °C	2.46 °C	15.5 °C	0.57 °C	0.78 °C
COc1cc(C(=O)NC2CCN(C)CC2)ccc1Nc1ncc2c(n1)N(C1CCCC1)CC(F)(F)C(=O)N2C	0.35 °C	0.09 °C	1.15 °C	-0.4 °C	0.38 °C	0.78 °C
CC1(C)Oc2ncnc(N)c2N=C1c1ccc([C@H]2CC[C@H](CC(=O)O)CC2)cc1	0.89 °C	0.57 °C	-0.19 °C	0.61 °C	0.18 °C	0.25 °C
Cn1ccc(Cn2cnc(-c3ccc(F)cc3)c2-c2ccnc3[nH]ccc23)n1	0.71 °C	0.42 °C	6.32 °C	-0.53 °C	0.21 °C	-0.97 °C
CS(=O)(=O)NCC[C@H](NC(=O)c1cncc2c1cnn2-c1ccc(F)cc1)c1ccnc(S(C)(=O)=O)c1	-0.12 °C	-0.17 °C	0.57 °C	-1.34 °C	0.26 °C	0.06 °C
